Growth inhibition call data for 69 compounds are collected here from the antibiotic and cytotoxicity screens of Wong et al. (2023).

Structures are written as SMILES. Screen size: about 39,000 compounds; about 500 (1.3%) were called active. The sample holds actives, similar compounds and a random draw of the others, so the mix is not that of the screen.

The test deals with S. aureus RN4220. Nature of the test: growth inhibition call (relative growth <= 0.2). The conditions noted are these: 50 µM.
As to `C1CCC(C(CC2CCCCN2)C2CCCCC2)CC1.O=C(O)C=CC(=O)O` (centres undefined), the growth inhibition call was “active”.
As to `C[C@H](CO)N1C[C@H](C)[C@H](CN(C)Cc2ccc(C(=O)Nc3ccccc3N)cc2)Oc2c(NC(=O)NC3CCCCC3)cccc2C1=O`, the growth inhibition call was “inactive”.
Take `C[C@@H]1CN([C@H](C)CO)C(=O)c2cc(NC(=O)Nc3cccc4ccccc34)ccc2O[C@@H]1CN(C)C(=O)NC1CCCCC1`: the growth inhibition call was “inactive”.
For `C[C@H]1CN([C@@H](C)CO)C(=O)c2cc(NC(=O)C3CCCCC3)ccc2O[C@H]1CN(C)Cc1ccc(Cl)c(Cl)c1` the value was “inactive”.
Regarding `C[C@H]1CN([C@@H](C)CO)C(=O)c2cc(NS(C)(=O)=O)ccc2O[C@H]1CN(C)S(=O)(=O)c1ccccc1`, the growth inhibition call was “inactive”.
In the case of `c1ccc2c(-c3ccncc3)c[nH]c2c1` it was “inactive”.
Take `C[C@H]1CN([C@@H](C)CO)C(=O)Cc2cc(NS(=O)(=O)c3cccs3)ccc2O[C@@H]1CN(C)C(=O)Nc1cccc2ccccc12`: the growth inhibition call was “inactive”.
For `CC(C)(C)[S@@+]([O-])N1Cc2cc(C(=O)NCc3ccc4c(c3)OCO4)nc(-c3ccc(-c4ccc(C#N)cc4)cc3)c2[C@H]1CCO` the value was “inactive”; for `CCCCc1oc2ccc(NS(C)(=O)=O)cc2c1C(=O)c1ccc(OCCCN(CCCC)CCCC)cc1.Cl`, “inactive”; for `Cc1ccc(S(=O)(=O)Nc2ccc3c(c2)CC(=O)N([C@@H](C)CO)C[C@@H](C)[C@@H](CN(C)CC2CC2)O3)cc1`, “inactive”.
With `C[C@@H]1CCCCO[C@H](CN(C)S(=O)(=O)c2ccccc2)[C@@H](C)CN([C@@H](C)CO)C(=O)c2cc(NC(=O)Nc3ccccc3)ccc2O1`, the growth inhibition call is “inactive”.
In the case of `CCCN(C)C[C@H]1OCCCC[C@@H](C)Oc2ccc(NC(=O)Nc3ccc(C(F)(F)F)cc3)cc2C(=O)N([C@@H](C)CO)C[C@H]1C`, the growth inhibition call is “inactive”.
In the case of `C[C@H](CO)N1C[C@H](C)[C@H](CN(C)C(=O)CN(C)C)Oc2cc(C#Cc3ccccc3)ccc2S1(=O)=O` it was “active”; in that of `CC(C)c1cc2c(cc1S(=O)(=O)O)[C@@]1(C)CCC[C@@](C)(C(=O)O)[C@@H]1CC2`, “inactive”; in that of `COc1cccc(C#Cc2cnc3c(c2)C(=O)N([C@@H](C)CO)C[C@H](C)[C@@H](CN(C)C(=O)C2CCOCC2)O3)c1`, “inactive”.
Turning to `NCc1ccccc1-n1cccn1`, the growth inhibition call was “inactive”.
For `CC(=O)Oc1ccccc1C(=O)Nc1ncc([N+](=O)[O-])s1`, the growth inhibition call was “active”.
Take `C[C@@H]1CN([C@H](C)CO)C(=O)Cc2cc(NC(=O)Cc3cn(C)c4ccccc34)ccc2O[C@H]1CN(C)C`: the growth inhibition call was “inactive”.
In the case of `Nc1nnc(CC(=O)N2CCCCC2)o1` it was “inactive”.
On to `COc1ccc(CN(C)C[C@H]2OCCCC[C@@H](C)Oc3ccc(NC(=O)Nc4ccccc4)cc3C(=O)N([C@@H](C)CO)C[C@@H]2C)cc1`, for which the growth inhibition call is “inactive”.
As for `Cc1ccc(S(=O)(=O)Nc2ccc3c(c2)C(=O)N([C@@H](C)CO)C[C@@H](C)[C@H](CN(C)S(=O)(=O)c2ccc(C)cc2)OCCCC[C@H](C)O3)cc1`, the growth inhibition call is “inactive”.
As to `CCS(=O)(=O)Nc1ccc2c(c1)C(=O)N(C)C[C@H](OC)[C@@H](C)CN(Cc1nccs1)[C@H](C)CO2`, the growth inhibition call was “inactive”.
`O=C(C[C@@H]1CC[C@H]2[C@@H](COC[C@@H](O)CN2C(=O)Nc2ccc(Cl)c(Cl)c2)O1)NCc1ccc(Cl)c(Cl)c1`: the growth inhibition call is “inactive”.
Regarding `C[C@@H]1CN([C@H](C)CO)C(=O)c2ccccc2-c2ccccc2CO[C@@H]1CN(C)Cc1ccc(C(F)(F)F)cc1`, the growth inhibition call is “inactive”.
`Cc1ccc(-c2cnc3c(c2)C(=O)N([C@H](C)CO)C[C@@H](C)[C@H](CN(C)C(=O)Cc2cccnc2)O3)cc1`: the growth inhibition call is “inactive”.
For `Cc1ccc(S(=O)(=O)N(C)C[C@H]2OCCCC[C@H](C)Oc3ccc(NS(=O)(=O)c4ccc(Cl)cc4)cc3C(=O)N([C@H](C)CO)C[C@@H]2C)cc1`, the growth inhibition call is “inactive”.
For `CC(C)c1cc(=O)n2nc(N)nc2[nH]1`, the growth inhibition call is “inactive”.
For the compound `COc1ccc(NC(=O)N(C)C[C@H]2Oc3ccc(NC(=O)C4CC4)cc3C(=O)N([C@@H](C)CO)C[C@@H]2C)cc1`, the growth inhibition call was “inactive”.
Take `Clc1ccc(CSC(Cn2ccnc2)c2ccc(Cl)cc2Cl)cc1.O=[N+]([O-])O` (centres undefined): the growth inhibition call is “inactive”.
As for `Cc1noc(C)c1NC(=O)N(C)C[C@H]1Oc2ccc(NC(=O)NC(C)C)cc2CC(=O)N([C@H](C)CO)C[C@@H]1C`, the growth inhibition call is “inactive”.
Consider `COc1ccc(-c2cc3c(c(CCc4ccccc4)n2)[Si](C(C)C)(C(C)C)O[C@H]3c2ccccc2)cn1`, for which the growth inhibition call was “inactive”.
For `O=C(O)c1c(Br)c(Br)c(Br)c(Br)c1-c1c2ccc(=O)cc-2oc2cc(O)ccc12` the value was “active”.
In the case of `COc1ccc(S(=O)(=O)Nc2ccc3c(c2)C(=O)N([C@H](C)CO)C[C@H](C)[C@H](CN(C)C(=O)Nc2c(C)noc2C)O3)cc1` it was “inactive”.
With `C[C@@H]1CN([C@@H](C)CO)C(=O)c2cc(NS(C)(=O)=O)ccc2O[C@@H]1CN(C)C(=O)NC1CCCCC1`, the growth inhibition call was “inactive”.
Consider `C[C@@H]1CCCCO[C@@H](CN(C)C(=O)NC2CCCCC2)[C@@H](C)CN([C@H](C)CO)C(=O)c2cc(NC(=O)Nc3cccc4ccccc34)ccc2O1`, for which the growth inhibition call was “inactive”.
`C[C@@H]1CN([C@H](C)CO)C(=O)c2cc(NC(=O)Nc3ccc(C(F)(F)F)cc3)ccc2O[C@@H]1CN(C)CC1CCCCC1`: the growth inhibition call was “inactive”.
Consider `Cc1ccc(N(c2ccc(C)cc2)c2cccnc2)cc1`, for which the growth inhibition call was “active”.
As to `C[C@@H]1CN([C@@H](C)CO)C(=O)c2cc(NC(=O)c3ccncc3)ccc2O[C@H]1CN(C)Cc1ccc(C(=O)O)cc1`, the growth inhibition call was “inactive”.
`COc1ccc(S(=O)(=O)N(C)C[C@@H]2Oc3ccc(NC(=O)c4ccncc4)cc3C(=O)N([C@H](C)CO)C[C@H]2C)cc1`: the growth inhibition call was “inactive”.
As to `O=C(C[C@H]1C[C@@H]2c3cc(NS(=O)(=O)c4ccc(F)cc4)ccc3O[C@@H]2[C@@H](CO)O1)NC1CCCCC1`, the growth inhibition call was “inactive”.
For the compound `COc1ccc2c3c([nH]c2c1)[C@@H](CO)N(C[C@]13CCN(CC1)Cc1ccc(cc1)F)C(=O)Nc1ccc(cc1)F`, the growth inhibition call is “active”.
Turning to `CCCC[P+](CCCC)(CCCC)Cc1ccc(NC(=O)[C@@H](Cc2ccc3ccccc3c2)N=C(NC2CCCCC2)NC2CCCCC2)cc1`, the growth inhibition call is “active”.
Take `COc1cc(OC)cc(-c2ccc(-c3ccc([C@H]4CC(=O)C[C@@H](c5ccccc5)C45C(=O)OC(C)(C)OC5=O)cc3)cc2OC)c1`: the growth inhibition call is “inactive”.
On to `Cc1cn2nc([C@@H]3CCCCN3C(=O)c3cc(Cl)ccc3NS(C)(=O)=O)cc2nc1N1CC[C@H](N)C1`, for which the growth inhibition call was “inactive”.
On to `Cc1noc(C)c1NC(=O)Nc1ccc2c(c1)C(=O)N([C@@H](C)CO)C[C@@H](C)[C@@H](CN(C)C(=O)Nc1ccccc1)OCCCC[C@@H](C)O2`, for which the growth inhibition call was “inactive”.
For `COCCCOc1cc(C[C@@H](C[C@H](N)[C@@H](O)C[C@H](C(=O)NCC(C)(C)C(N)=O)C(C)C)C(C)C)ccc1OC`, the growth inhibition call is “inactive”.
In the case of `NC(Cc1c[nH]c2ccccc12)C(=O)O` (centres undefined) it was “inactive”.
As to `COC(=O)CCCCCCC(=O)Nc1ccc(NC(=O)CCCC[P+](c2ccccc2)(c2ccccc2)c2ccccc2)cc1`, the growth inhibition call is “active”.
As to `CCN1CCN(C(=O)NC(C(=O)NC2C(=O)N3C(C(=O)O)=C(CSc4nnnn4C)CSC23)c2ccc(O)cc2)C(=O)C1=O` (centres undefined), the growth inhibition call was “active”.
Regarding `COCC(=O)N(C)C[C@H]1Oc2cc(C#Cc3cccnc3)ccc2S(=O)(=O)N([C@@H](C)CO)C[C@@H]1C`, the growth inhibition call is “inactive”.
As for `CCn1cc(C(=O)O)c(=O)c2cnc(N3CCNCC3)nc21`, the growth inhibition call is “inactive”.
As to `Cc1noc(C)c1S(=O)(=O)Nc1cccc2c1O[C@@H](CN(C)S(=O)(=O)c1ccccc1)[C@@H](C)CN([C@H](C)CO)C2=O`, the growth inhibition call was “inactive”.
Take `c1ccc(Nc2nc(-c3ccccc3)nc3ccccc23)cc1`: the growth inhibition call is “inactive”.
With `Cc1noc(C)c1S(=O)(=O)Nc1ccc2c(c1)CC(=O)N([C@H](C)CO)C[C@@H](C)[C@@H](CN(C)Cc1ccncc1)O2`, the growth inhibition call is “inactive”.
In the case of `C[C@H](CO)N1C[C@H](C)[C@H](CN(C)C(=O)Nc2ccc3c(c2)OCO3)Oc2c(NC(=O)Nc3ccc(C(F)(F)F)cc3)cccc2C1=O` it was “active”.
With `COc1cccc2c1C(=O)c1c(O)c3c(c(O)c1C2=O)C[C@](O)(C(=O)CO)C[C@H]3O[C@H]1C[C@@H](N)[C@@H](O)[C@@H](C)O1`, the growth inhibition call is “active”.
As for `C[C@H]1CCCCO[C@H](CN(C)S(=O)(=O)c2ccc(Cl)cc2)[C@@H](C)CN([C@@H](C)CO)C(=O)c2cc(NC(=O)Nc3ccc4c(c3)OCO4)ccc2O1`, the growth inhibition call is “inactive”.
Turning to `COc1ccc2c3c([nH]c2c1)[C@@H](CO)N(Cc1ccc(cc1)Cl)C[C@]13CCN(CCc2ccccc2)CC1`, the growth inhibition call was “active”.
Regarding `C[C@@H]1CN([C@H](C)CO)C(=O)c2cc(NS(=O)(=O)c3ccc(F)cc3)ccc2O[C@H]1CN(C)S(=O)(=O)c1cccs1`, the growth inhibition call is “inactive”.
For `O=C(/C=C/c1ccc(CNc2ccc([C@H]3O[C@@H](CSc4ccncc4)C[C@H](c4ccccc4)O3)cc2)cc1)NO` the value was “inactive”.
Consider `C[C@@H]1CN([C@@H](C)CO)C(=O)c2cc(NC(=O)Nc3ccc(C(F)(F)F)cc3)ccc2O[C@@H]1CN(C)Cc1ccc2c(c1)OCO2`, for which the growth inhibition call is “inactive”.
As to `CO/N=C(\C(=O)N[C@@H]1C(=O)N2C(C(=O)O)=C(C)CS[C@H]12)c1csc(N)n1`, the growth inhibition call is “active”.
With `O=C(Nc1ccccc1)c1ccccc1O`, the growth inhibition call was “active”.
For `C[C@H](CO)N1C[C@H](C)[C@H](CN(C)Cc2ccc(Cl)c(Cl)c2)Oc2ccc(NC(=O)Nc3ccccc3)cc2CC1=O` the value was “inactive”; for `CC1COc2c(N3CCN(C)CC3)c(F)cc3c(=O)c(C(=O)O)cn1c23` (centres undefined), “active”.
For `COc1ccc(S(=O)(=O)N(C)C[C@H]2OCCCC[C@@H](C)Oc3ccc(NC(=O)Nc4ccc(F)cc4)cc3C(=O)N([C@@H](C)CO)C[C@H]2C)cc1` the value was “inactive”.
Turning to `Cc1ccc(CNc2ccc3c(c2)ncn3C2CCCCC2)cc1`, the growth inhibition call is “active”.
Consider `OC[C@@H]1CCCCN1`, for which the growth inhibition call was “inactive”.
Turning to `C=CC[C@@H](CC(=O)NCCO)C(=O)NCCOC(=O)[C@H](CC=C)NC(=O)OCC1c2ccccc2-c2ccccc21`, the growth inhibition call was “inactive”.
